Source: PubChem (Broad Institute)
CD40 NFkB inh = CD40 pathway inhibition in BL2 cells; BL2 NF-kB luciferase reporter, CD40L-induced, 4 h; inhibition, % at 10 µM; hit rate 0.94% among 83,000; AID 1053188;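 active = mean inhibition of at least 50% with a set share of replicates also reaching that level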;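 note: 0% = neutral control wells and 100% = IKK inhibitor VII at 50 µM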
An asterisk follows results filed as active; [ ] = dose if it differs, or a comment. The full list was thinned out, with hits kept by preference.

SMILES | CD40 NFkB inh
CCCN1[C@@H]2c3ccc(-c4cccc(OC)c4)c(=O)n3C[C@H]1[C@H](CO)[C@H]2C(=O)OC | -11[25 µM]
C[C@@H]1O[C@@H](O[C@H]2C[C@@H](O)[C@]3(CO)[C@H]4[C@H](O)C[C@]5(C)[C@@H](C6COC(=O)C6)CC[C@]5(O)[C@@H]4CC[C@]3(O)C2)[C@H](O)[C@H](O)[C@H]1O (stereo not given in full) | 67*
C[C@H]1CN([C@@H](C)CO)C(=O)c2c(c3ccccc3n2C)-c2ccccc2CO[C@@H]1CN(C)C(=O)Oc1ccccc1 | 17
FC(F)(F)CN1C[C@@H]2C(c3ccccc3)[C@H](C1)N2CC1CC1 (stereo not given in full) | 3
C[C@@H]1CN([C@H](C)CO)C(=O)c2c(c3ccccc3n2C)-c2ccccc2CO[C@H]1CN(C)C(=O)Oc1ccccc1 | 9
CC(=O)OC1C(=O)OCC23CCC4(C)OC4C2OC2CC(OC(=O)C=CC=CC(=O)OCCC1C)C3(C)C21CO1 (stereo not given) | 68*
O=C(O)[C@@H]1[C@@H](CO)[C@@H]2Cn3c(ccc(-c4ccncc4)c3=O)[C@H]1N2S(=O)(=O)c1ccccc1F | 0[25 µM]
C/C=C/c1ccc(C2[C@@H]3CN(Cc4cccc(F)c4)C[C@H]2N3)cc1 (stereo not given in full) | 9
Cc1ccc(OC(=O)N(C)C[C@H]2OCc3ccccc3-c3c(n(C)c4ccccc34)C(=O)N([C@H](C)CO)C[C@@H]2C)cc1 | 21[25 µM]
C/C=C/c1ccc(C2[C@@H]3CN(C(=O)C4CCC4)C[C@H]2N3)cc1 (stereo not given in full) | 10
O=C(Cc1cccnc1)N1CCCCN2[C@H](CO)[C@@H](c3ccc(C#CC4CCCC4)cc3)[C@H]2C1 | -6[25 µM]
CCOP(=O)(CCP(=O)(OCC)OCC)OCC.C[CH2][Sn]([Cl])([Cl])[CH2]C | 59*
CC(=O)N1C[C@@H]2C(c3ccccc3)[C@H](C1)N2C (stereo not given in full) | -1
Oc1ccc2c3c1OC1c4oc5ccccc5c4CC4(O)C(C2)N(CC2CC2)CCC314 (stereo not given) | 1[25 µM]
COc1cccc(-c2ccc3n(c2=O)C[C@@H]2[C@@H](CO)[C@H](C(=O)O)[C@H]3N2Cc2ccccc2F)c1 | -3[25 µM]
CC1OC(OC2CC(O)C3(CO)C4C(O)CC5(C)C(C6=CC(=O)OC6)CCC5(O)C4CCC3(O)C2)C(O)C(O)C1O (stereo not given) | 73*[25 µM]
CC1=CC2OC3CC4OC(=O)C=CC=CC(=O)OCCC(C)C(O)C(=O)OCC2(CC1O)C4(C)C31CO1 (stereo not given) | 103*
FC(F)(F)CN1C[C@@H]2C(c3ccc(Br)cc3)[C@H](C1)N2CC1CC1 (stereo not given in full) | -4
CC(=O)OC(C)(C)/C=C/C(=O)C(C)(O)C1C(O)CC2(C)C3CC=C4C(CC(O)C(=O)C4(C)C)C3(C)C(=O)CC12C (stereo not given) | 60*
CCN(CC)CCOC1CCC2(C)C(=CCC3C4CCC(=O)C4(C)CCC32)C1 (stereo not given) | -11[25 µM]
CC=Cc1ccc2n(c1=O)C[C@@H]1[C@@H](CO)[C@H](C(=O)OC)[C@H]2N1C(=O)CC1CC1 (mixture of isomers) | -19[25 µM]
O=C(Cc1ccccn1)N1CCCCN2[C@H](CO)[C@H](c3ccc(Br)cc3)[C@H]2C1 | -4[25 µM]
CC1=NNC(=O)C1Br (stereo not given) | 52*
COC(=O)[C@H]1[C@H](CO)[C@H]2Cn3c(cccc3=O)[C@@H]1N2C(=O)C1CC1 | -11[25 µM]
C[C@]12CC[C@@H](O)C[C@@H]1CC[C@@H]1[C@@H]2CC[C@]2(C)[C@@H](C(=O)CO)CC[C@@H]12 | -8[25 µM]
SMILES | CD40 NFkB inh
O=C(O)[C@@H]1[C@@H](CO)[C@@H]2Cn3c(ccc(C4=CCCCC4)c3=O)[C@H]1N2C(=O)Cc1ccccn1 | 0[25 µM]
COC(=O)[C@@H]1[C@@H](CO)[C@@H]2Cn3c(ccc(-c4ccccc4)c3=O)[C@H]1N2S(=O)(=O)c1ccccc1C | 19[25 µM]
COc1cccc(-c2ccc([C@@H]3[C@H]4CN(C(=O)Cc5ccncc5)CCCCN4[C@H]3CO)cc2)c1 | -4[25 µM]
CC=Cc1ccc2n(c1=O)C[C@H]1[C@H](CO)[C@@H](C(=O)OC)[C@@H]2N1S(=O)(=O)c1ccccc1C (mixture of isomers) | 4[25 µM]
COC(=O)[C@@H]1[C@@H](CO)[C@@H]2Cn3c(ccc(C4=CCCCC4)c3=O)[C@H]1N2C(=O)Cc1ccccn1 | -1[25 µM]
CN1[C@@H]2Cn3c(cccc3=O)[C@H]1[C@@H](C(=O)NCC1CC1)[C@@H]2CO | -1[25 µM]
COC(=O)C12OCC34C(CC5C(C)=C(O)C(=O)CC5(C)C3C(O)C1O)OC(=O)C(OC(=O)/C=C(\C)C(C)C)C24 (stereo not given) | 92*
CCC(=O)N1[C@@H]2c3ccc(C4=CCCC4)c(=O)n3C[C@H]1[C@H](CO)[C@H]2C(=O)OC | 9[25 µM]
C=CCN1[C@@H]2CN(C(=O)NC(C)C)C[C@H]1C2c1ccc(Br)cc1 (stereo not given in full) | 0
CCN1CC2(COC(=O)c3ccccc3N3C(=O)CC(C)C3=O)CCC(OC)C34C5CC6C(OC)CC(O)(C5C6OC)C(O)(C(OC)C23)C14 (stereo not given) | 5[25 µM]
CC(C)NC(=O)N1CC2C(c3ccccc3)C(C1)N2C (stereo not given) | 0
O=C1CCC2(O)C3Cc4ccc(O)c5c4C2(CCN3CC2CC2)C1O5 (stereo not given) | -8[25 µM]
O=C(Cc1ccccn1)N1CCCCN2[C@H](CO)[C@H](c3ccc(-c4ccccc4F)cc3)[C@@H]2C1 | 27[25 µM]
C=CCN1[C@@H]2CN(S(C)(=O)=O)C[C@H]1C2c1ccccc1 (stereo not given in full) | -1
O=C1CNC[C@@H]2[C@@H](c3ccc(Br)cc3)[C@H](CO)N12 | -17[25 µM]
C[C@H]1CCCC(=O)CCC/C=C/c2cc(O)cc(O)c2C(=O)O1 | 43*
COC(=O)[C@@H]1[C@@H](CO)[C@@H]2Cn3c(ccc(-c4cccc(F)c4)c3=O)[C@H]1N2C(=O)CC1CC1 | -9[25 µM]
O=C1NC(=O)c2c1c1c3ccccc3[nH]c1c1[nH]c3ccccc3c21 | 69*[25 µM]
OC[C@@H]1Nc2ccc(C#Cc3cccnc3)cc2[C@H]2NCC[C@@H]12 | 6[25 µM]
COc1cccc(-c2ccc3n(c2=O)C[C@H]2[C@H](CO)[C@@H](C(=O)O)[C@@H]3N2Cc2ccccc2F)c1 | 5[25 µM]
C/C=C/c1ccc(C2[C@@H]3CN(Cc4cccnc4)C[C@H]2N3)cc1 (stereo not given in full) | -3
COC(=O)[C@H]1[C@H](CO)[C@H]2Cn3c(cccc3=O)[C@@H]1N2Cc1nccs1 | 8[25 µM]
CC(C)NC(=O)N1C[C@@H]2N[C@H](C1)C2c1ccccc1 (stereo not given in full) | -3
COc1ccc(OC(=O)N(C)C[C@H]2OCc3ccccc3-c3c(n(C)c4ccccc34)C(=O)N([C@@H](C)CO)C[C@@H]2C)cc1 | 15
FC(F)(F)CN1C[C@@H]2N[C@H](C1)C2c1ccc(Br)cc1 (stereo not given in full) | 2
O=C(Cc1ccccc1)N1CC2(C1)[C@H](c1ccccc1)[C@H](CO)N2Cc1cccc(Cl)c1 | 18[25 µM]
Clc1ccc(C2=CCCC3CCC2N3)cn1 (stereo not given) | -14[25 µM]
CC(=NNC(=S)N1CC2CCC(CC2)C1)c1nccs1 | 66*
